About 8,600 (12%) of roughly 69,000 compounds showed an effect of 50% or more. This excerpt belongs to a sample that is enriched for strong results.

This assay deals with Plasmodium berghei. Kind of assay: Screen against P. berghei liver stage (PbLuc), transformed with Luciferase, at 10uM. The class given is functional, HepG2. The following applies: tested at 10 uM.
Turning to `CCOC(=O)CN1CCC(NC(=O)OC(C)(C)C)CC1`, the INHIBITION came out at 32.3%. The same measure for `CSCCC(=O)N1CCN(CC(C)(C)O)CC1`: -94.3%. As for `CC(C)N1C[C@@H]2CN(C(=O)NCc3ccccc3)CCC[C@]2(C(=O)O)C1`, the INHIBITION stood at 34.6%.

As to `Fc1ccccc1Oc1nccnc1C1CCCN(C2CCOCC2)C1` (stereo not given), the INHIBITION is -3.02%. For `Cc1ccc(CCNC(=O)NCCCC(N)=O)c(C)c1`, the INHIBITION was -18.6%. As to `CCOc1ccccc1C(=O)NCc1nncn1C1CC1`, the INHIBITION is given as 11.4%. In the case of `CC(C)CN(Cc1ccc(-n2cncn2)cc1)Cc1ccccn1`, the INHIBITION is 34.9%. The same measure for `Cn1ccc(C(=O)N2CCOC3(COCCN(CC4CC4)C3)C2)n1` (stereo not given): -25.1%; for `Cc1cnn(CCNCc2csc(-c3ccccc3)n2)c1`: 34.75%. Consider `CC1CCN(C(=O)C(C)Oc2ccc3c(c2)OCO3)CC1` (stereo not given), for which the INHIBITION is -20.5%. For the compound `CCS(=O)(=O)N1CCCCC1c1nc(C(C)C)no1` (stereo not given), the INHIBITION was 57.3%.

Consider `O=C(c1cccc(F)c1)N(CCCO)S(=O)(=O)c1cccs1`, for which the INHIBITION is -38.8%. As to `CC(C)NC(=O)N1CCC2(C1)CN(c1ccsc1)C(=O)CN2C` (stereo not given), the INHIBITION is reported as 27.9%. Regarding `Cc1nc(CN2Cc3nccn3CC(CN3CCCC3)C2)cs1` (stereo not given), the INHIBITION was -29.3%.

On to `O=C(NC1CCC1)[C@H]1C[C@@H]2[C@@H](C1)OCCN2CC1CC1`, for which the INHIBITION is 36.4%.

Consider `O=C(O)c1cn(-c2ccccn2)c(=O)c2ccccc12`, for which the INHIBITION is given as -44.2%. In the case of `CN1C(=O)C2(CCN(C(=O)c3ccccc3)CC2)c2cc(F)ccc21` it was 39.4%; in that of `CNC(=O)C(C)(C)N1CCC[C@H]1C(=O)NCC(C)C`, 27.2%. In the case of `CCOCC1CN(C(=O)c2cscn2)Cc2cnn(CC3CC3)c21` (stereo not given) it was 56.7%; in that of `Cc1ccc(CN2C[C@@H]3CC[C@H]2CN(Cc2[nH]cnc2C)C3)o1`, 24.9%. With `Cc1ccccc1N1CCCN(C(=O)CCc2ccncc2)CC1`, the INHIBITION is listed as 26.9%.

For the compound `O=C(C1CCOCC1)N1CCc2ncnc(-c3ccccc3)c2CC1`, the INHIBITION amounted to -28.8%. As to `CC1(C)CC(CN2CCC3(CCC(=O)N(C4CCC4)C3)CC2)CCO1` (stereo not given), the INHIBITION was 6.27%. Consider `CC1(C(=O)N2CCN(C3CCCC3)CC2)CNCCO1` (stereo not given), for which the INHIBITION is -21.4%. In the case of `Cc1ccc(-c2nc3c([nH]2)CCNC3C(=O)O)c2cccnc12` (stereo not given) it was -6.83%; in that of `Cc1cnc2c(S(=O)(=O)N(C)C3CCS(=O)(=O)C3)cccc2c1` (stereo not given), 22.3%; in that of `CC(C)(C)c1nc(CN(CCO)Cc2cc(Br)ccc2F)no1`, -38.2%. Regarding `Cc1csc(CN2C[C@H](NC(=O)C3CCOCC3)[C@@H](C(C)C)C2)n1`, the INHIBITION was 42.5%. With `Cc1cncc(NC(=O)c2ccc(CN3CCCC(C(N)=O)C3)cc2)c1` (stereo not given), the INHIBITION was 23%. As to `COCCn1c(=O)n(Cc2ccccc2C)c2cc(C(=O)O)ccc21`, the INHIBITION is 29%. On to `CSc1ccc(-c2nc(CN3C[C@@H](C)NC[C@@H]3C)c(C)o2)cc1`, for which the INHIBITION amounted to 24%. Turning to `O=C(NCc1ccccc1)C1=NOC2(CCNC2)C1` (stereo not given), the INHIBITION is given as 24.5%. The same measure for `Cc1nccn1CCN(C)C(=O)C1CCN(C(=O)C2CCC2)CC1`: 16.9%; for `CN1CCN(C2CCN(CCOc3ccc(F)cc3)CC2)C1=O`: 25.6%; for `C[C@H]1CN(C(=O)c2ccc[nH]2)C[C@@]12CCN(c1ccsc1)C2=O`: 18.3%. Consider `OC1CCN(c2nc(-c3ccccc3)no2)CC1`, for which the INHIBITION was -3.74%. On to `Cc1ncsc1CN1CCn2c(COc3cccnc3)cnc2C1C` (stereo not given), for which the INHIBITION is 58.7%.

With `O=C(c1ccc[nH]1)N1C[C@H](OCc2ccccn2)[C@H]2COC[C@H]21`, the INHIBITION came out at 64.8%. For the compound `Cc1nc(C2CN(Cc3ccc(F)cc3Br)CCO2)no1` (stereo not given), the INHIBITION was found to be 11.8%. The same measure for `O=S(=O)(N1CCCCC1)N1CCc2nc(C3CCNCC3)ncc2C1`: 22.2%.

For the compound `CS(=O)(=O)c1ccc(NCCC2CCCO2)c(S(C)(=O)=O)c1` (stereo not given), the INHIBITION was found to be 15.2%. In the case of `Cc1n[nH]c2nc(-c3ccccc3O)cc(C(=O)O)c12` it was 7.09%.

Consider `CN(C)Cc1noc2c1CN(Cc1ccsc1)CC2`, for which the INHIBITION stood at 15.7%. Consider `O=C(C1CC1)N1CCCN(c2ncnc3c2CCNCC3)CC1`, for which the INHIBITION is -20.6%.

For `Cn1cccc1C(=O)N1C[C@H]2CN(CC3CC3)C(=O)[C@H]2C1`, the INHIBITION is given as 2.26%. For `CN(C)C(=O)N1CC2(CCNCC2)c2cc(Cl)ccc21`, the INHIBITION was found to be 83.5%. Consider `Cc1noc(C)c1CN1C[C@@H]2COC[C@H](C(=O)N3CCCO3)[C@@H]2C1`, for which the INHIBITION is on record as 62.5%. In the case of `CC(SCCS(C)(=O)=O)c1nc(Cc2ccccc2)no1` (stereo not given) it was 13.5%; in that of `COc1cccc(N2CCN(C(=O)CN(C)c3cnccn3)CC2)c1`, 35.4%. The same measure for `Cc1cccc(CN2CC[C@H]3C[C@H](C)O[C@@H]3C2)n1`: 56.7%; for `CN(Cc1ccccn1)C(CO)c1cccc(Br)c1` (stereo not given): 88%. The same measure for `Cc1ccc(-c2nc(CN3CCn4c(nnc4C4CC4)C3)co2)cc1`: -25.9%; for `O=C(C1CCCCC1)N1CCC(c2n[nH]c3nccnc23)CC1`: 44.1%.

Turning to `O=C(C1CCOCC1)N1CCO[C@@H]2[C@@H](OCc3ccncc3)CC[C@@H]21`, the INHIBITION worked out at 23.6%.

Consider `Cc1ccc(CN2CC(C(=O)NCC3CC3)C3(CCOCC3)C2)s1` (stereo not given), for which the INHIBITION is on record as -18.5%. Take `CNC(=O)c1cnc(/C=C/c2cc(OC)cc(OC)c2)s1`: the INHIBITION is recorded as -76.5%. The same measure for `CCCn1cc(-c2cc(C(=O)N(C)C)c3ccc(C)cc3n2)cn1`: 8.845%.

As for `CCc1nnc(CNC(=O)CCCN2CCCCC2)s1`, the INHIBITION amounted to 25.1%. Consider `Cc1cc(-c2c(C)c(-c3cnn(C)c3)nc(N)c2C#N)oc1C`, for which the INHIBITION worked out at 31.6%. The same measure for `Cc1noc(C)c1CNC(=O)N(C1CC1)C(C)c1ccco1` (stereo not given): 79.1%; for `CCc1noc(CS(=O)(=O)CC(=O)N2c3ccccc3CC2C)n1` (stereo not given): -21%; for `Cc1ccc(CN2C[C@@H]3COC[C@H](NS(C)(=O)=O)[C@@H]3C2)o1`: 6.38%. `O=C1N(CC2CCCCC2)CCCC1(O)CN1CCc2[nH]ncc2C1` (stereo not given): the INHIBITION is listed as 68.8%. Consider `CCC(C)(C)NC(=O)CN1C=Nc2ccccc2S1(=O)=O`, for which the INHIBITION came to 19.6%. On to `COc1ncccc1C(=O)NCCn1cnc(C)cc1=O`, for which the INHIBITION is reported as -70.7%. The same measure for `O=C(COC[C@]12COC[C@H]1CN(C1CCC1)C2)N1CCCC1`: 60.2%; for `CC(=O)N1CCN(C(=O)NC(C)C)CC2(CNC(=O)C2)C1` (stereo not given): -2.17%. In the case of `Cc1ncsc1CN1C[C@H](NC(=O)C2CCOCC2)[C@@H](C(C)C)C1` it was 75.4%; in that of `CCNC(=O)C(C)NC(=O)c1cnc(-c2ccc(C)cc2C)s1` (stereo not given), 50.5%. As to `O=C(NCCCn1nc2ccccn2c1=O)Nc1ccc(F)cc1F`, the INHIBITION is on record as -17%. Take `Cn1nccc1-c1nnn2c1COCC(CNC1CCOCC1)C2` (stereo not given): the INHIBITION is 45.7%. Turning to `CNC(=O)C1(CCCc2cnccn2)CCN1CCc1ccccc1` (stereo not given), the INHIBITION came out at 23.8%. In the case of `Cc1cc(-c2cnc(N3CCNC(=O)C3)nc2-c2ccncc2)on1` it was 50.8%. Consider `O=C(c1cnc(-c2noc3cc(N4CCCC4)ccc23)s1)N1CCCC1`, for which the INHIBITION turned out to be 8.31%. As for `O=C1CC[C@H]2[C@H](CCN2C(=O)C2CCCO2)N1Cc1ccncc1` (stereo not given in full), the INHIBITION worked out at 8.69%. On to `O=C(O)C1CCCN1c1nc(C2CC2)cc(C(F)(F)F)n1` (stereo not given), for which the INHIBITION was determined as 14.3%. In the case of `CCc1oc(C(=O)N[C@@H]2c3ccccc3C[C@@H]2O)cc1C`, the INHIBITION is reported as 12.9%. Turning to `CCc1ccc(C(C)NC(=O)CN(C)Cc2ccc(C)o2)cc1` (stereo not given), the INHIBITION is given as -27%. In the case of `CCN1CCOCC12CCN(c1ccc(C#N)cc1)CC2` it was 2.4%. Take `COCCN1CCC(CNc2cnc3ccccc3n2)CC1`: the INHIBITION is recorded as 46.1%. In the case of `CCc1n[nH]c(C2CN(C(=O)CCOCC(F)(F)F)CCO2)n1` (stereo not given) it was 1.45%. As for `O[C@H]1CCCC[C@@H]1N1CCN(CCCc2ccc3c(c2)OCO3)CC1`, the INHIBITION came out at 53.8%.

In the case of `COc1ccc(-c2nnsc2C(=O)N2CCN(C(C)=O)CC2)cc1`, the INHIBITION is 2.49%.

As for `Cc1ccc(N2CCCC(N(C)c3nn4cc(C)nc4s3)C2)nn1` (stereo not given), the INHIBITION was -21.9%. As for `CC(C)n1nc(CN2CCCC2)c2c1CN(CC1CC1)CC2`, the INHIBITION was found to be 58.3%. Turning to `Cc1cc(C(=O)N2CCC3(CC2)CC(c2cccnc2)C(=O)N3C)no1` (stereo not given), the INHIBITION was determined as -36.5%.

As to `Cc1nccc(N(C)Cc2ncc(-c3ccccc3C(=O)O)s2)n1`, the INHIBITION is listed as 1.635%. Regarding `CC(=O)N1CCC2(C1)c1ccccc1S(=O)(=O)N2CCC(C)C` (stereo not given), the INHIBITION was determined as -61.6%. Turning to `Cc1cccc(N2CCOCC3(C2)CN(c2cncnc2)C(=O)CO3)n1` (stereo not given), the INHIBITION is listed as 33.5%.

For the compound `N#Cc1cccc(N2CCCC3(C2)CN(c2ncccn2)CCO3)n1` (stereo not given), the INHIBITION is recorded as 42.3%. In the case of `O=C(NCc1ccc(CN2CCCC2)cc1)NCc1ccon1` it was 20.4%.

Regarding `CN1[C@@H]2CC[C@H]1CN(C(=O)CCc1csc(N)n1)CC2`, the INHIBITION is listed as 50.3%. With `Cc1cccc(CN2CCc3ncnc(Oc4cccnc4)c3CC2)n1`, the INHIBITION is 18.5%. In the case of `CCNc1ncc(CN2C[C@H](C3CC3)[C@@H](N)C2)cn1` it was 23.9%; in that of `O=C([C@H]1CC[C@@H]2[C@@H](CCN2C2CCCC2)O1)N1CCOCC1`, -3.26%. In the case of `CCN(Cc1cnn(C)c1)C[C@H]1CC[C@@H](Cc2ccc(CO)cc2)O1`, the INHIBITION turned out to be -5.78%. In the case of `CCC[C@H]1CN(Cc2cc(C#N)n(C)c2C)C[C@@H]1N(C)C` it was 73.6%; in that of `Cn1cc(C(=O)NCc2cn3c(n2)CN(C2CCOCC2)CC3)cn1`, 54.7%; in that of `CC(C)Oc1cccc(F)c1C(C(=O)O)N1CCCC1` (stereo not given), -41.4%. As to `Cc1ccc(Cl)c(NC(=O)NC2(C)CCOC2)c1` (stereo not given), the INHIBITION was found to be 24.8%. The same measure for `CCC(CN1CCCC1)NC(=O)Cc1c(C)[nH]c2cc(C)cc(C)c12` (stereo not given): 6.32%; for `CCc1nc(CN(C)C2CCN(Cc3ccc(Cl)s3)C2)no1` (stereo not given): 36.4%; for `CN(CCCNC(=O)c1ccc(C#N)cc1)CC(F)(F)F`: 21.8%. Take `Cc1cnn(CC2CCCCN2C(=O)Cc2cccc(F)c2)c1` (stereo not given): the INHIBITION was 35.9%.

With `CCc1nc(C)c(C(=O)N2C[C@@H]3CC[C@H]2CN(S(=O)(=O)N(C)C)C3)s1`, the INHIBITION is given as 40.7%.

As to `O=C(CCNC(=O)c1ccoc1)Nc1ccc(F)cc1F`, the INHIBITION is 59%. As for `CCN(Cc1cccc2c1OCO2)C(=O)C(C)c1cccnc1` (stereo not given), the INHIBITION is 40.9%.

Take `Cc1cc(C(F)(F)F)nc(C2(C)CCCN2CC(N)=O)n1` (stereo not given): the INHIBITION was 14.385%. Consider `COCc1cccc(CNc2cnn(C(C)(C)C)c(=O)c2Cl)c1`, for which the INHIBITION worked out at 70.6%. The same measure for `Cc1ccc(C(=O)N2Cc3c(CN(C)C)nn(C)c3C2)cc1C`: 14.6%.

The values are drawn from ChEMBL document CHEMBL4513216, “Probing the Open Global Health Chemical Diversity Library for Multistage-Active Starting Points for Next-Generation Antimalarials” (ACS Infect Dis, 2020).
